# Source: PubChem
# KB-3-1 tox: KB-3-1 parental cell cytotoxicity. KB-3-1 viability, CellTiter-Glo ATP luminescence, 72 h. Potency, µM (doses to about 46.1 µM), usual class: cytotoxic. hit rate 1.4% among 400,000; further: on the % scale 0 is the no-effect control and ±100 the full control effect; nearly all actives have a fitted effect of over 60% in size
#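 KB-3-1 cells, DMEM (no phenol red) + 10% FBS; compound by pin transfer, 72 h, 37 °C. Readout: CellTiter-Glo luminescence after 10 min. Data normalized, curve-fitted.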
# HT1080 IDH1KD tx: toxicity to HT-1080 IDH1 knockdown cells (counter line). HT-1080 IDH1 knockdown viability, ATP luminescence, 48 h. Potency, µM (top dose mostly 46.1 µM), without a hit: top-dose activity, negative = toxicity, actives largely listed as cytotoxic. hit rate 2% among 360,000;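 further: 0% = DMSO wells and -100% = cell-free medium wells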
#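 Using the IDH1-knockdown HT-1080 line run in the same batch and compound series as the NT line, viability after 48 h at 37 °C was determined by CellTiter-Glo luminescence and expressed as % activity.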
# HT1080NT lethal: kills 2HG-producing HT-1080-NT fibrosarcoma cells. Potency, µM (highest dose often 46.1 µM), inactives show at the top dose activity, negative = less viability, usual class: cytotoxic. hit rate 1.6% among 360,000. AID 686970. HT-1080-NT fibrosarcoma viability, CellTiter-Glo ATP luminescence, 48 h;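 further: NT is the 2HG producing partner of a matched IDH1 knockdown line; 0% = DMSO-treated cells and -100% = media-only wells without cells; nearly all actives have a fitted effect of over 55% in size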
#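 Viability of the 2HG-overproducing fibrosarcoma line after 48 hours of compound exposure at 37 degrees C was determined by luminescence with CellTiter-Glo, and concentration-effect curves were then fitted and categorized.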
# KB-V1 MDR tox: KB-V1 MDR subline cytotoxicity; KB-V1 MDR cells viability, CellTiter-Glo, 72 h; Potency, µM (series often up to 46.1 µM), usual class: cytotoxic; hit rate 3.4% among 400,000; AID 1347076; further: on the % scale 0 is the no-effect control and ±100 the full control effect; nearly all actives have a fitted effect of over 60% in size
#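 qHTS viability screen in drug-selected KB-V1 MDR cells: 72 h compound treatment at 37 degrees C, ATP luminescence end point.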
# MCF10A rerep: induces DNA re-replication in MCF 10a normal breast cells. MCF 10A DNA re-replication, Hoechst nuclear intensity, 48 h. hit rate 2.9% among 350,000. Potency, µM (top dose mostly 46.1 µM), without a hit: top-dose activity, positive = re-replication, actives largely listed as activators; further: % of control where 0% means no effect; nearly all actives have a fitted effect of over 50% in size
# SW480 rerep: DNA re-replication induction in SW480 cells; SW480 DNA re-replication, Hoechst DNA content imaging, 48 h; Potency, µM (highest dose often 46.1 µM), inactives show at the highest dose re-replication activation, usual class: activators; hit rate 1.8% among 340,000; further: % of control where 0% means no effect; nearly all actives have a fitted effect of over 55% in size
#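 Per well, 250 cells were exposed to pinned compound for 48 hr. Nuclear DNA was visualised with Hoechst (40 min, 37 C) and total object intensity recorded by fluorescence scanning.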
# Numbers without * were called inactive; i = inactive; ? = inconclusive; . = no result shown; [ ] = remark or other dose. Only some compounds are listed: those with a hit (about 7.9% of all), similar ones and a draw of the others. The call rests on the fitted dose curve; in most records, active means well fitted curve in the direction sought with a large enough effect; inconclusive means small, poorly fitted or top-dose-only effect, or another doubt; inactive means no such curve, though single readings can be large; an effect the other way counts as inactive or inconclusive. Potency means the concentration at half of the fitted maximal effect.
SMILES,KB-3-1 tox,HT1080 IDH1KD tx,HT1080NT lethal,KB-V1 MDR tox,MCF10A rerep,SW480 rerep
Nc1ccc(CNc2ncn[nH]2)cc1,i,-1%,-1%,i,0%,-4%
CCN(CC)c1ccc(NC(=O)COc2ccccc2C)cc1S(=O)(=O)Nc1ccccc1OC,i,16%,18%,?,-3%,3%
Cc1nc(NS(=O)(=O)c2ccc(Cl)s2)c2c3c(sc2n1)CCCC3,?,?,?,12µM*,?,-11%
CC(c1ccccc1)N1C(=O)/C(=C/c2ccncc2)SC1=S (configuration not stated),?,?,?,?,16µM*,16µM*
c1cc2[nH]snc2c2nc(C3CC3)nc12,?,?,-27%,?,21µM*,20%
O=C(NCc1ccco1)c1sc(=S)n2c1[nH]c(=O)c1ccccc12,?,?,-26%,21µM*,?,2%
Cc1nc2ccc(S(=O)(=O)Nc3ccccc3C)cc2s1,?,?,?,18µM*,?,?
COC(=O)c1c(NC(=O)COc2ncnc3ccccc23)sc(C)c1C,i,1%,0%,15µM*,-3%,-6%
O=C(NC1CCCCCC1)C1c2ccccc2C(=O)N1Cc1cccnc1 (configuration not stated),i,3%,11%,12µM*,-2%,0%
CCCN(CCC)c1nc(NC2CCN(C(=O)OCC)CC2)nc(OC)n1,?,?,?,16µM*,15%,17%
Cc1ccc2[nH]c(C)c(CCNC(=O)c3c(N)no[n+]3[O-])c2c1,?,-25%,-28%,?,16%,-9%
CCN(CC)c1ccc(NC(=O)COc2ccc(N(C)S(=O)(=O)c3cccs3)cc2)cc1,i,-9%,-7%,?,1%,2%
O=C(NNC(=O)c1cc(Br)ccc1Cl)c1csc(N2CCOCC2)n1,i,-16%,-1%,?,-9%,-12%
COc1ccc(C(c2nnnn2C2CCCC2)N2CCc3ccccc3C2)cc1OC (configuration not stated),i,-6%[9.24 µM],6%,?,10%,3%
O=c1c2c([nH]c3ccc(Br)cc13)CCCC2,i,-3%,1%,i,22%,-7%
CCOC(=O)C1CCN(C(=O)c2ccc3c(c2)sc2nc(-c4ccc(C)cc4)cn23)CC1,i,.,.,i,.,.
Cc1cccc(C(=O)NC(=S)Nc2ccc(N3CCOCC3)cc2)c1,i,11%,3%,18µM*,?,-2%
O=C(NNc1c2ccccc2nc2ccccc12)c1ccccc1O,i,?,?,21µM*,7%,-12%
COc1ccccc1NS(=O)(=O)c1ccc2oc(SCc3ccc(C#N)cc3)nc2c1,i,-10%,0%,9.2µM*,3%,20%
COC(=O)c1ccc(COC(=O)c2ccc(CS(=O)(=O)c3ccc(C)cc3)cc2)cc1,i,?,-1%,i,8%,-11%
Cc1ccc(S(=O)(=O)N2C[C@H]3[C@H]4C(=O)N(C)C(=O)[C@H]4CC(=O)[C@H]3[C@@H]2c2ccccc2F)cc1,i,18%,?,i,.,.
CCC1(OC(=O)CN(C)C)C(=O)OCc2c1cc1n(c2=O)Cc2cc3c(N)cccc3nc2-1 (configuration not stated),?,7.3µM*,7.3µM*,2.9µM*,18%,?
COC(=O)c1ccc2nc(-c3cccc(Br)c3)c(CC3CCCCC3)n2c1,?,-1%,8%,13µM*,.,.
CN1CC=C2C(C#N)=C(N)C(C#N)(C#N)[C@H](c3ccoc3)[C@H]2C1,i,-4%,-4%,i,-10%,-5%
COCCCNC(=S)N1CCCN(c2nc3c(C)c(C)ccc3cc2C#N)CC1,i,8%,7%,i,-4%,6%
Nc1nc(-c2ccc(Br)s2)c(Br)s1,i,-23%,-25%,i,21µM*,15%
